According to PubChem BioAssay AID1159580 (chemical genetic matrix, 2015):
Screen size: about 5,500 compounds; about 2,000 (36%) were called active. Inconclusive results (about 18%) are left out. Cut-off read from the data, not from the text of the source: active = normalized growth mostly below about 0.91 (no sharp cut-off); inconclusive = no clear call, values can overlap the other calls; inactive = mostly above about 0.92. The list shows a part of the results.

Assay: chemical genetic growth profiling, strain panel (AID 1159580);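 note: tested at 20 µM; growth read once vehicle control cultures reached saturation at 30 °C; 1 = growth at the plate median or of vehicle wells; lower values mean less growth of the strain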
Settings: growth OD

Measured: normalized growth

N[C@H](Cc1cc(I)c(Oc2ccc(O)c(I)c2)c(I)c1)C(=O)O
inactive: S. cerevisiae deletion strains, locus YJR075W, strain HOC1, stronger effect = lower value 1 | S. cerevisiae deletion strains, locus YKL009W, strain mrt4, stronger effect = lower value 1.03 | S. cerevisiae deletion strains, locus YKL068W, stronger effect = lower value 0.998 | S. cerevisiae deletion strains, locus YKL085W, strain MDH1 (second series), stronger effect = lower value 0.991 | S. cerevisiae deletion strains, locus YKL085W, strain MDH1, stronger effect = lower value 0.991 | S. cerevisiae deletion strains, locus YKL160W, strain elf1, stronger effect = lower value 0.965 | S. cerevisiae deletion strains, locus YKL190W, strain CNB1, stronger effect = lower value 1.01 | S. cerevisiae deletion strains, locus YKR026C, strain gcn3, stronger effect = lower value 0.999 | S. cerevisiae deletion strains, locus YKR091W, strain srl3, stronger effect = lower value 0.998 | S. cerevisiae deletion strains, locus YLL001W, strain dnm1, stronger effect = lower value 0.989 | S. cerevisiae deletion strains, locus YLL026W, stronger effect = lower value 1 | S. cerevisiae deletion strains, locus YLL041C, strain sdh2, stronger effect = lower value 1 | S. cerevisiae deletion strains, locus YLR027C, strain aat2, stronger effect = lower value 0.968 | S. cerevisiae deletion strains, locus YLR039C, strain RIC1, stronger effect = lower value 0.964 | S. cerevisiae deletion strains, locus YLR058C, strain SHM2, stronger effect = lower value 1.01 | S. cerevisiae deletion strains, locus YLR102C, strain apc9, stronger effect = lower value 0.996 | S. cerevisiae deletion strains, locus YLR113W, strain HOG1, stronger effect = lower value 1.04 | S. cerevisiae deletion strains, locus YLR221C, strain rsa3, stronger effect = lower value 0.945 | S. cerevisiae deletion strains, locus YLR258W, strain gsy2, stronger effect = lower value 0.969 | S. cerevisiae deletion strains, locus YLR262C, strain YPT6 (second series), stronger effect = lower value 0.938 | S. cerevisiae deletion strains, locus YLR262C, strain YPT6, stronger effect = lower value 0.953 | S. cerevisiae deletion strains, locus YLR268W, strain sec22, stronger effect = lower value 0.909 | S. cerevisiae deletion strains, locus YLR320W, strain mms22, stronger effect = lower value 0.941 | S. cerevisiae deletion strains, locus YLR330W, strain CHS5, stronger effect = lower value 1.04 | S. cerevisiae deletion strains, locus YLR342W, strain FKS1 (second series), stronger effect = lower value 0.95 | S. cerevisiae deletion strains, locus YLR342W, strain FKS1, stronger effect = lower value 0.994 | S. cerevisiae deletion strains, locus YLR357W, strain rsc2, stronger effect = lower value 1 | S. cerevisiae deletion strains, locus YLR370C, strain arc18, stronger effect = lower value 0.999 | S. cerevisiae deletion strains, locus YLR371W, strain rom2, stronger effect = lower value 0.989 | S. cerevisiae deletion strains, locus YLR384C, strain iki3, stronger effect = lower value 0.993 | S. cerevisiae deletion strains, locus YML016C, strain PPZ1, stronger effect = lower value 0.997 | S. cerevisiae deletion strains, locus YML032C, strain rad52, stronger effect = lower value 0.989 | S. cerevisiae deletion strains, locus YML120C, strain ndi1, stronger effect = lower value 0.998 | S. cerevisiae deletion strains, locus YML124C, strain tub3, stronger effect = lower value 0.997 | S. cerevisiae deletion strains, locus YMR058W, strain fet3, stronger effect = lower value 0.988 | S. cerevisiae deletion strains, locus YMR078C, strain ctf18, stronger effect = lower value 1.01 | S. cerevisiae deletion strains, locus YMR125W, strain sto1, stronger effect = lower value 0.989 | S. cerevisiae deletion strains, locus YMR129W, stronger effect = lower value 0.999 | S. cerevisiae deletion strains, locus YMR205C, strain PFK2, stronger effect = lower value 0.88 | S. cerevisiae deletion strains, locus YMR223W, strain ubp8, stronger effect = lower value 0.934 | S. cerevisiae deletion strains, locus YMR231W, strain pep5, stronger effect = lower value 0.999 | S. cerevisiae deletion strains, locus YMR263W, strain SAP30, stronger effect = lower value 1 | S. cerevisiae deletion strains, locus YMR307W, strain GAS1, stronger effect = lower value 0.956 | S. cerevisiae deletion strains, locus YNL067W, strain RPL9B, stronger effect = lower value 1.01 | S. cerevisiae deletion strains, locus YNL128W, strain TEP1, stronger effect = lower value 1.01 | S. cerevisiae deletion strains, locus YNL153C, strain GIM3, stronger effect = lower value 0.998 | S. cerevisiae deletion strains, locus YNL183C, strain NPR1, stronger effect = lower value 0.977 | S. cerevisiae deletion strains, locus YNL209W, strain ssb2, stronger effect = lower value 1 | S. cerevisiae deletion strains, locus YNL233W, strain BNI4, stronger effect = lower value 0.961 | S. cerevisiae deletion strains, locus YNL248C, strain rpa49, stronger effect = lower value 0.986 | S. cerevisiae deletion strains, locus YNL250W, strain rad50, stronger effect = lower value 0.988 | S. cerevisiae deletion strains, locus YNL271C, strain bni1, stronger effect = lower value 0.989 | S. cerevisiae deletion strains, locus YNL298W, strain CLA4, stronger effect = lower value 1 | S. cerevisiae deletion strains, locus YNL322C, strain KRE1 (second series), stronger effect = lower value 1.02 | S. cerevisiae deletion strains, locus YNL322C, strain KRE1, stronger effect = lower value 1.01 | S. cerevisiae deletion strains, locus YNR049C, strain mso1, stronger effect = lower value 0.998 | S. cerevisiae deletion strains, locus YNR052C, strain pop2, stronger effect = lower value 0.999 | S. cerevisiae deletion strains, locus YOL006C, strain TOP1, stronger effect = lower value 0.942 | S. cerevisiae deletion strains, locus YOL012C, strain htz1 0.841 | S. cerevisiae deletion strains, locus YOL147C, strain pex11, stronger effect = lower value 1 | S. cerevisiae deletion strains, locus YOR001W, strain rrp6, stronger effect = lower value 1.01 | S. cerevisiae deletion strains, locus YOR061W, strain CKA2, stronger effect = lower value 0.994 | S. cerevisiae deletion strains, locus YOR069W, strain VPS5, stronger effect = lower value 1 | S. cerevisiae deletion strains, locus YOR070C, strain gyp1, stronger effect = lower value 0.992 | S. cerevisiae deletion strains, locus YOR080W, strain dia2, stronger effect = lower value 0.987 | S. cerevisiae deletion strains, locus YOR083W, strain WHI5, stronger effect = lower value 0.965 | S. cerevisiae deletion strains, locus YOR106W, strain vam3, stronger effect = lower value 0.935 | S. cerevisiae deletion strains, locus YOR136W, strain idh2, stronger effect = lower value 0.97 | S. cerevisiae deletion strains, locus YOR144C, strain elg1, stronger effect = lower value 0.994 | S. cerevisiae deletion strains, locus YOR184W, strain ser1, stronger effect = lower value 0.889 | S. cerevisiae deletion strains, locus YOR231W, strain MKK1, stronger effect = lower value 1.03 | S. cerevisiae deletion strains, locus YOR265W, strain rbl2, stronger effect = lower value 0.993 | S. cerevisiae deletion strains, locus YOR270C, strain vph1, stronger effect = lower value 0.953 | S. cerevisiae deletion strains, locus YOR290C, strain snf2, stronger effect = lower value 0.983 | S. cerevisiae deletion strains, locus YOR316C, strain cot1, stronger effect = lower value 1 | S. cerevisiae deletion strains, locus YPL051W, strain arl3, stronger effect = lower value 0.95 | S. cerevisiae deletion strains, locus YPL055C, strain LGE1, stronger effect = lower value 1 | S. cerevisiae deletion strains, locus YPL078C, strain atp4, stronger effect = lower value 0.968 | S. cerevisiae deletion strains, locus YPL106C, strain sse1, stronger effect = lower value 0.96 | S. cerevisiae deletion strains, locus YPL240C, strain hsp82, stronger effect = lower value 0.982 | S. cerevisiae deletion strains, locus YPL241C, strain CIN2, stronger effect = lower value 1.01 | S. cerevisiae deletion strains, locus YPL256C, strain CLN2, stronger effect = lower value 1.05 | S. cerevisiae deletion strains, locus YPR119W, strain clb2, stronger effect = lower value 0.998 | S. cerevisiae deletion strains, locus YPR141C, strain kar3, stronger effect = lower value 1.01 | S. cerevisiae deletion strains, locus YPR167C, strain met16, stronger effect = lower value 1.01 | S. cerevisiae deletion strains, strain wtn01, stronger effect = lower value 0.955 | S. cerevisiae strains, strain wild type, stronger effect = lower value 1
active: S. cerevisiae deletion strains, locus YKR001C, strain vps1, stronger effect = lower value 0.862 | S. cerevisiae deletion strains, locus YLR418C, strain cdc73, stronger effect = lower value 0.77 | S. cerevisiae deletion strains, locus YNL071W, strain lat1, stronger effect = lower value 0.627 | S. cerevisiae deletion strains, locus YNL307C, strain MCK1, stronger effect = lower value 0.613 | S. cerevisiae deletion strains, locus YPR163C, strain tif3, stronger effect = lower value 0.909
